Experimental data from the OligoGym collection.
Note: reference of the scale not given here.

Each sequence was assayed against USO1 (assay: pooled miR-30 sensor sort-seq; sequence = guide strand). Conditions: shRNA.
TAGCATTAGATGTAGATTGGTC gave a sensor-assay potency score (higher = more potent) of 0.084.
In the case of TTATAGTCTCGGTCTCTCCTTG, the sensor-assay potency score (higher = more potent) is reported as 0.0783.
Work on TAGGATAGTACAAAGCTGCTGC yielded a sensor-assay potency score (higher = more potent) of 0.88.

Each sequence was assayed against USP2 in the same assay as above. Conditions: shRNA.
Sequence TTTTGCAAACTCTTCCACGAGG has a sensor-assay potency score (higher = more potent) of -0.596.
Sequence TTGGTGAAGAGCCTCATGCAGT has a sensor-assay potency score (higher = more potent) of -0.823.
For TTCTCCACATCTGTCGGCCTTT, the sensor-assay potency score (higher = more potent) was -0.4.
For TGAAAGTGTGCCATTCTCCTGT, the sensor-assay potency score (higher = more potent) was 0.787.
TATTTTCTCCACATCTGTCGGC gave a sensor-assay potency score (higher = more potent) of 0.643.
With ATTGAGTTCATGAAGCACGTGT the sensor-assay potency score (higher = more potent) was 0.753.
Sequence TTAGGTCTCAGTGTCACTCGGT has a sensor-assay potency score (higher = more potent) of 0.557.
TAGTTTTGCAAACTCTTCCACG was tested, and the sensor-assay potency score (higher = more potent) was -0.662.
In the case of TAGATATTTTCTCCACATCTGT, the sensor-assay potency score (higher = more potent) is reported as -1.14.
TAGGTCTCAGTGTCACTCGGTT was tested, and the sensor-assay potency score (higher = more potent) was -0.44.
For TAGAACAGTAACCACAATCTGT, the sensor-assay potency score (higher = more potent) was -0.00783.

Each sequence was assayed against USP43 in the same assay as above. Conditions: shRNA.
TTTGCACAAAGCTTTGACCTAG showed a sensor-assay potency score (higher = more potent) of 0.51.
TTCGGAGACAAATAGCTGCAGG was tested, and the sensor-assay potency score (higher = more potent) was -0.652.
TAGGTAGGGACACACACAGGAA showed a sensor-assay potency score (higher = more potent) of -1.19.
TACTCCACCAACTCGACGGAGG gave a sensor-assay potency score (higher = more potent) of -1.32.
Work on TTGCACAAAGCTTTGACCTAGA yielded a sensor-assay potency score (higher = more potent) of 0.359.
TGTAGAACTGAAAACATTCATC showed a sensor-assay potency score (higher = more potent) of -0.712.
With TTGCTGTGTTTGGACCATCTGA the sensor-assay potency score (higher = more potent) was -0.995.
TCGTACAGGAAGTCCAGCGGGT showed a sensor-assay potency score (higher = more potent) of -0.327.
For TAGAACAGGATATAAGCCCCTC, the sensor-assay potency score (higher = more potent) was -0.232.
TTTCCTTGAGTTTCCTTGCTGT gave a sensor-assay potency score (higher = more potent) of 0.819.
TTGCTGAGGATAGACTGCTGGA showed a sensor-assay potency score (higher = more potent) of -0.504.
In the case of TAGCACCTTGCTCTCACTGTGG, the sensor-assay potency score (higher = more potent) is reported as -0.424.
